The results in this text go back to PubChem BioAssay (Tox21).

“And” between values parts separate entries of the source, which are not always exact repeats. Identical values can stand only once. Inconclusive results are not listed. A number with no mark means an inactive call. The source made the active and inactive calls. The call rests on the fitted dose curve; in most records, active means well fitted curve in the direction sought with a large enough effect in the repeat runs; inconclusive means weak or mixed curves; inactive means no such curve, though single readings can be large; an effect the other way counts as inactive or inconclusive.

A short description of experiment [1]: A CellTox Green Cytotoxicity Assay to monitor cytotoxicity in HEK293 cells - 40 hour (AID 1224871). Further: nearly all actives have a fitted effect of over 45% in size. Further: potency means the concentration at half of the fitted maximal effect. Summed up:
(§1)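 Nonlytic real-time cytotoxicity: HEK293 + CellTox Green reagent plated, 5 h preincubation, pintool compound addition (23 nL in DMSO), 37 C for 40 h, fluorescence measured at successive time points.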

The nature of experiment [2]: qHTS RealTime-Glo MT Cell Viability Assay in HEK293 cells - 16 hour (AID 1224872). Further: nearly all actives have a fitted effect of over 50% in size. Further: potency means the concentration at half of the fitted maximal effect. Summed up:
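Assay medium contained NanoLuc luciferase plus cell-permeant prosubstrate, added with HEK293 cells at 600 cells/well. After 5 h at 37 C/5% CO2 compounds were added; plates stayed at 37 C for 40 h with serial luminescence reads.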

The nature of experiment [3]: qHTS RealTime-Glo MT Cell Viability Assay in HepG2 cells - 8 hour (AID 1224873). Further: nearly all actives have a fitted effect of over 55% in size. Further: potency means the concentration at half of the fitted maximal effect. Summed up:
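HepG2 cells (600/well) mixed with RealTime-Glo MT reagent, settled 5 h at 37 C/5% CO2 before compound addition. Nonlytic NanoLuc luminescence from viable-cell prosubstrate reduction read repeatedly during 40 h treatment at 37 C.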
Background: qHTS replaces the single test concentration by a dilution series.

The nature of experiment [4]: qHTS RealTime-Glo MT Cell Viability Assay in HEK293 cells - 40 hour (AID 1224874). Further: nearly all actives have a fitted effect of over 50% in size. Further: potency means the concentration at half of the fitted maximal effect. As to conditions: RealTime-Glo luminescence; max response: active compounds read low. An outline of the steps:
(§2)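 Cells were seeded together with NanoLuc luciferase and a prosubstrate that viable cells reduce to a luciferase substrate. After a 5 h incubation at 37 C/5% CO2, compounds were added and luminescence was measured repeatedly during 40 h of treatment.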

Experiment [5] is described as follows: A CellTox Green Cytotoxicity Assay to monitor cytotoxicity in HEK293 cells - 24 hour (AID 1224875). Further: nearly all actives have a fitted effect of over 45% in size. Further: potency means the concentration at half of the fitted maximal effect. An outline of the steps: as §1
Experiment [6] is described as follows: A CellTox Green Cytotoxicity Assay to monitor cytotoxicity in HepG2 cells - 16 hour (AID 1224876). Further: nearly all actives have a fitted effect of over 45% in size. Further: potency means the concentration at half of the fitted maximal effect. An outline of the steps: (§3)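 Read-out is fluorescence of a cyanine dye excluded from live cells that stains DNA of dead HepG2 cells, with signal proportional to cytotoxicity. Plates were read at 0, 8, 16, 24, 32 and 40 h after compound addition.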
Experiment [7] is described as follows: qHTS RealTime-Glo MT Cell Viability Assay in HepG2 cells - 32 hour (AID 1224877). Further: nearly all actives have a fitted effect of over 55% in size. An outline of the steps:
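qHTS, HepG2, 600 cells/well, RealTime-Glo (NanoLuc + prosubstrate) added with cells; 5 h preincubation; DMSO compound addition; 37 C; luminescence at 0/8/16/24/32/40 h.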

Experiment [8] is described as follows: qHTS RealTime-Glo MT Cell Viability Assay in HEK293 cells - 0 hour (AID 1224880). Further: top concentration of the series differs between compounds; nearly all actives have a fitted effect of over 45% in size. An outline of the steps:
as §2

Experiment [9] can be described thus: A CellTox Green Cytotoxicity Assay to monitor cytotoxicity in HepG2 cells - 24 hour (AID 1224878). Further: nearly all actives have a fitted effect of over 45% in size. Further: potency means the concentration at half of the fitted maximal effect. Summed up: as §3
The nature of experiment [10]: A CellTox Green Cytotoxicity Assay to monitor cytotoxicity in HepG2 cells - 40 hour (AID 1224879). Further: nearly all actives have a fitted effect of over 40% in size. Summed up:
as §3
On the % scale 0 is the no-effect control and ±100 the full control effect.

`O=C(NC(=O)c1cc(F)c(F)cc1Cl)Nc1cc(F)ccc1N1CCC(C(=O)O)CC1`: the Potency result in experiment [1], in [2], in experiment [3], in experiment [5], in experiment [6] and in experiment [7] was “inactive” each time. Further, the max response in experiment [4] is 19.9%. For the same compound, the call in experiment [8] was inactive.

As for `CCCCCCCCn1sccc1=O`, the Potency in experiment [1] was 55.1 µM (active) and 20.4 µM (active); in experiment [2] it was 13.8 µM (active) and 14.5 µM (active); in experiment [3] it was 43.7 µM (active) and 16.2 µM (active); in [4] it was 11 µM (active) and 12.9 µM (active); in experiment [5], 55.1 µM (active) and 40.8 µM (active); in [6], 55.1 µM (active) and 25.7 µM (active). In experiment [9], the Potency was 49.1 µM (active) and 25.7 µM (active).

On to `C[N+](C)(C)CCOC(=O)C(O)(c1ccccc1)c1ccccc1`, for which the Potency entry in [1], in experiment [2], in experiment [3], in experiment [5], in experiment [6] and in experiment [10] was “inactive” each time. Besides, in experiment [4], the max response is 0.291%. The call in [8] was inactive.

For `CC(O)CN1CCN(CC(=O)[O-])CCN(CC(=O)[O-])CCN(CC(=O)[O-])CC1.[Gd+3]` (centres undefined), the Potency entry in [1], in experiment [2], in [3], in [5], in [6] and in experiment [10] was “inactive” throughout. In experiment [4], the max response was 3.85%. Besides, the outcome in experiment [8] was inactive.

`CCCC1CCCCN1` (centres undefined): the Potency entry in [1], in [2], in [3], in [5], in [6] and in [10] was “inactive” in each case. In experiment [4], the max response was 5.87%. In addition, the result in experiment [8] was inactive.

With `CN1C[C@H](C(=O)N[C@]2(C)O[C@@]3(O)[C@@H]4CCCN4C(=O)[C@H](Cc4ccccc4)N3C2=O)C=C2c3cccc4[nH]cc(c34)C[C@H]21`, the Potency entry in [1], in experiment [2], in [5] and in experiment [6] was “inactive” throughout. In experiment [3], the Potency was 13.9 µM (active) and 12.8 µM (active). Besides, the max response in [4] was -10.8%. For the same compound, the compound was classed as inactive in [8].

Consider `CCCCC(CC)CO[N+](=O)[O-]` (centres undefined), for which the Potency entry in experiment [1], in experiment [2], in experiment [3], in experiment [5], in [6] and in experiment [10] was “inactive” each time. Further, in [4], the max response was -1.82%. In addition, the compound was called inactive in experiment [8].

As to `C=CC(C)(CCC=C(C)C)OC(=O)c1ccccc1N` (centres undefined), the Potency entry in [1], in [2], in [3], in experiment [5], in [6] and in [9] was “inactive” each time. The max response in experiment [4] was -1.39%. In addition, the compound was classed as inactive in [8].

With `CCCCCl`, the Potency entry in [1], in [2], in [3], in experiment [5], in experiment [6] and in experiment [9] was “inactive” in each case. In addition, in experiment [10], the Potency result is “inactive”. In [4], the max response is 1.53%.

Turning to `CC(C)(C#N)C(C)(C)C#N`, the Potency entry in experiment [1], in [2], in experiment [3], in experiment [5], in experiment [6] and in experiment [9] was “inactive” throughout. For the same compound, the Potency entry in experiment [10] was “inactive”. The max response in experiment [4] is 1.19%. Also, the call in experiment [8] was inactive.

Take `CCOc1cccc(C2(N3CCN(c4ccccc4)CC3)CCC(C)CC2)c1` (centres undefined): the Potency entry in [1], in experiment [2], in experiment [3], in experiment [5], in experiment [6] and in experiment [10] was “inactive” throughout. In experiment [4], the max response was -7.17%. The compound was called inactive in [8].

Take `CCC1(CC)C(=O)NC(=O)NC1=O`: the Potency entry in [1], in experiment [2], in [3], in experiment [5], in experiment [6] and in experiment [7] was “inactive” each time. Also, the max response in experiment [4] is 0.988%. The compound was called inactive in [8].

Consider `C=CCSSCC=C`, for which the Potency entry in [1], in [2], in experiment [3], in experiment [5], in experiment [6] and in [9] was “inactive” in each case. Besides, the max response in experiment [4] was 1.18%. Moreover, the call in [8] was inactive.

For the compound `CC(C)(C)OOC(C)(C)CCC(C)(C)OOC(C)(C)C`, the Potency result in experiment [1], in [2], in experiment [3], in experiment [5], in experiment [6] and in [9] was “inactive” each time. The Potency result in experiment [10] was “inactive”. In [4], the max response was 9.43%. Also, the call in experiment [8] was inactive.

As to `CCOC(=O)c1cncn1C(C)c1ccccc1` (centres undefined), the Potency entry in experiment [1], in experiment [2], in [3], in [5], in [6] and in [10] was “inactive” each time. Also, the max response in experiment [4] is 3.04%. Besides, the compound was called inactive in [8].

`ClCc1ccccc1Cl`: the Potency result in experiment [1], in experiment [2], in [3], in experiment [5], in experiment [6] and in [9] was “inactive” throughout. Besides, in [4], the max response was -3.09%. For the same compound, the result in experiment [8] was inactive.

As to `C[C@]12C=CC3=C4CCC(=O)C=C4CC[C@H]3[C@@H]1CC[C@@H]2O`, the Potency entry in experiment [1], in experiment [2], in experiment [3], in experiment [5], in experiment [6] and in experiment [9] was “inactive” in each case. Moreover, in experiment [10], the Potency result is “inactive”. In addition, the max response in experiment [4] was -25.8%. For the same compound, the result in experiment [8] was inactive.

Consider `CCCCCCCCCCCCN(C)C`, for which the Potency entry in [1], in experiment [2], in [3], in [5] and in experiment [6] was “inactive” each time. Besides, the max response in experiment [4] was -4.6%. Further, the compound was called inactive in experiment [8].
